target: FH; assay: pooled miR-30 sensor sort-seq; sequence = guide strand; conditions: shRNA
Further: reference of the scale not given here.

Row | Sequence | sensor-assay potency score (higher = more potent)
1 | TAACACATTTTTAATCATCATT | -1.28
2 | TATATGAGGATTGAGAGCTGTC | 0.308
3 | AACATAACCACTAAATTCCTGC | -0.241

target: FIGF; assay: as above; conditions: shRNA

Row | Sequence | sensor-assay potency score (higher = more potent)
4 | TAGTGTTTCAATGTCATAGAAA | -1.28
5 | TGATCTGCTGTTCAGATCGTTC | -1.69
6 | TTACATTTGTTGCTATCCCATA | -0.837
7 | TACAGACACACTCGCAACGATC | -1.17
8 | TTGGTCTGGATTCACTGTGGTG | -0.724
9 | TAATCAGTCATATGACACCTGC | -0.697
10 | TAGAAGACATCCATCAATGAAC | -1.15
11 | TCATCTATAACTTTTAGTGTTT | -1.04
12 | TTTGTTGCTATCCCATAGCATG | -1.38
13 | TGTTTTACAGACACACTCGCAA | 0.505
14 | ATCTTCGTCAAACATCATGTGT | -0.944
15 | AAACTTTTGAGCCTCAGCCTGC | -0.913
16 | TTGCACTCAAAGCAACTGCAGT | -1.07
17 | TTCTTCATCTATAACTTTTAGT | -0.323
18 | TTCTGCATAAAAAAGAATCAGA | -0.887
19 | TTGGCAAGCACTTACAACCTGT | -0.889
20 | TAGAAAGTTGCCGCAAACCTAG | -0.566
21 | TTCATCTATAACTTTTAGTGTT | -0.356
22 | TTCTTTGCCATTCTTCATCTAT | -0.386
23 | TAATTGAGTATGGATGGCGGGG | -0.582
24 | TTACAGACACACTCGCAACGAT | -0.443
25 | TGCAACAGCCACCACATCGGAA | -0.975
26 | TTTTTTTTTAACACCTGGGAAA | -1.2
27 | TAGCATGTCAATAGGACAGAGT | -0.483

target: FILIP1L; assay: as above; conditions: shRNA

Row | Sequence | sensor-assay potency score (higher = more potent)
28 | TTGTCTACTGCTTCTGTCTGAA | 0.143
29 | TAATTTGTGATTGTCGAGGAAG | -0.722
30 | TTTTTCTTTTATATCTTGCAGC | -0.415
31 | TTCTTGATCAATTAGCTTCTTT | 0.000192
32 | TTAGAGAACCACAAGACTCTGG | 0.224
33 | TTTTTCAACATATTAACTCTTG | -0.558
34 | TTGCTGTTCATCCACCACCATC | -1.76
35 | TTACTCTGTAACGTCTCCCTTT | -0.579
36 | TTTTTCCACAACTTTGTCCAAC | -1.3
37 | TTGAGTTCGGTTATCCTGCAGT | -0.337
38 | TTTTCTGCTAACTTGTACTTAG | -0.314
39 | TATAGTTCATGCACAAACCTTC | -0.0966

— the OligoGym collection
